Here are results for 64 compounds from the antibiotic and cytotoxicity screens of Wong et al. (2023).

The structures appear in SMILES notation. About 3,300 (8.5%) of roughly 39,000 compounds were called active. This excerpt belongs to a sample that is enriched for actives.

This experiment deals with HepG2. Kind of experiment: cytotoxicity call (relative viability < 0.9). The settings on record: 10 µM.
`O=C(CN1CCOCC1)N[C@@H]1CC[C@@H](CCNC(=O)Nc2cc(F)ccc2F)O[C@@H]1CO`: the cytotoxicity call is “inactive”.
Under `CCCNC(=O)Nc1ccc2c(c1)OC[C@H](C)N(Cc1ccc(-c3ccccn3)cc1)C[C@H](C)[C@H](OC)CN(C)C2=O` stands “inactive”; under `COC(=O)c1cccnc1`, “inactive”.
With `COc1cc(/C=C/C(=O)N2CCC=CC2=O)cc(OC)c1OCCOCCOCCOCCC(=O)OC(C)(C)C` the entry was “active”; with `COC1=C(N)C(=O)c2nc(-c3nc(C(=O)O)c(C)c(-c4ccc(OC)c(OC)c4O)c3N)ccc2C1=O`, “active”; with `Cc1noc(C)c1S(=O)(=O)Nc1ccc2c(c1)CC(=O)N([C@@H](C)CO)C[C@@H](C)[C@@H](CN(C)Cc1ccc3c(c1)OCO3)O2`, “inactive”.
With `C[C@@H]1CN([C@@H](C)CO)C(=O)c2cc(C#CC3(O)CCCC3)cnc2O[C@@H]1CN(C)S(C)(=O)=O` the entry was “inactive”.
On to `C[C@H](CO)N1C[C@H](C)[C@@H](CN(C)C(=O)C2CCCCC2)OCCCC[C@H](C)Oc2ccc(NC(=O)CCC(F)(F)F)cc2C1=O`, for which the cytotoxicity call was “inactive”.
Take `C[C@@H]1CN([C@H](C)CO)C(=O)c2cccc(NS(=O)(=O)c3ccc(Cl)cc3)c2O[C@@H]1CN(C)Cc1ccc(C(F)(F)F)cc1`: the cytotoxicity call is “inactive”.
`C[C@@H]1CCCCO[C@H](CN(C)Cc2ccc3c(c2)OCO3)[C@@H](C)CN([C@H](C)CO)C(=O)c2cc(NS(=O)(=O)c3ccc(Cl)cc3)ccc2O1`: the cytotoxicity call was “inactive”.
With `C[C@@H]1CN([C@H](C)CO)C(=O)Cc2cc(NS(=O)(=O)c3ccc(Cl)cc3)ccc2O[C@@H]1CN(C)Cc1ccc(Cl)c(Cl)c1` the entry was “active”; with `Cc1cc(C)nc(NS(=O)(=O)c2ccc(NC(=O)c3cccn(OCc4ccc(F)cc4)c3=O)cc2)n1`, “inactive”.
With `O=C1N(Cc2ccccc2)Cc2ccccc2[C@H]2OC(c3ccc(OCCCO)cc3)=N[C@@]12Cc1ccccc1` the entry was “inactive”; with `COc1cc(OC)c2c(c1)OC(c1ccccc1)CC2=O` (centres undefined), “inactive”; with `C[C@H]1CN([C@@H](C)CO)C(=O)Cc2cc(NC(=O)Nc3cccc4ccccc34)ccc2O[C@@H]1CN(C)Cc1ccc(Cl)c(Cl)c1`, “inactive”.
With `C[C@H]1CCCCO[C@@H](CN(C)S(=O)(=O)c2ccc(F)cc2)[C@@H](C)CN([C@@H](C)CO)C(=O)c2cc(NC(=O)NC3CCCCC3)ccc2O1` the entry was “inactive”; with `COc1ccc([Si](C)(C)[C@@H]2[C@@H](CCn3cc(CCO)nn3)O[C@]3(C(=O)N(C)c4ccccc43)[C@H]2C)cc1`, “inactive”.
Consider `C[C@H]1CCCCO[C@@H](CN(C)C(=O)Nc2ccc(C(F)(F)F)cc2)[C@@H](C)CN([C@@H](C)CO)C(=O)c2cc(NC(=O)Nc3ccccc3)ccc2O1`, for which the cytotoxicity call was “inactive”.
With `COc1cccc([C@@H](NC(=O)C2CCN(Cc3ccc(Oc4ccccc4)cc3)CC2)c2ccccn2)c1` the entry was “inactive”; with `C[C@H]1CCCCO[C@@H](CN(C)S(=O)(=O)c2ccc(F)cc2)[C@@H](C)CN([C@@H](C)CO)C(=O)c2cc(NC(=O)Nc3ccc(F)cc3)ccc2O1`, “inactive”.
On to `C[C@@H]1CN([C@H](C)CO)C(=O)Cc2cc(NS(=O)(=O)c3ccccc3)ccc2O[C@H]1CN(C)Cc1ccc(-c2ccccc2)cc1`, for which the cytotoxicity call is “inactive”.
With `Cc1noc(C)c1S(=O)(=O)Nc1ccc2c(c1)C(=O)N([C@H](C)CO)C[C@@H](C)[C@H](CN(C)Cc1ccc(C(F)(F)F)cc1)OCCCC[C@H](C)O2` the entry was “active”; with `C[C@@H]1CN([C@@H](C)CO)C(=O)c2cc(NC(=O)C3CCCCC3)ccc2O[C@@H](C)CCCCO[C@H]1CN(C)C(=O)Nc1cccc2ccccc12`, “inactive”; with `COc1ccc2c(c1)/C(=N\O)C(=O)N2`, “inactive”.
Under `NS(=O)(=O)c1ccc(F)c([N+](=O)[O-])c1` stands “inactive”; under `CC(C)NC(=O)Nc1ccc2c(c1)C(=O)N([C@@H](C)CO)C[C@@H](C)[C@H](CN(C)C(=O)Nc1ccc(C(F)(F)F)cc1)OCCCC[C@@H](C)O2`, “active”; under `C[C@@H]1CN([C@H](C)CO)C(=O)c2cc(NC(=O)C3CC3)ccc2O[C@H]1CN(C)S(=O)(=O)c1cn(C)cn1`, “inactive”.
With `O=C(C[C@@H]1CC[C@@H]2[C@H](COC[C@H](O)CN2S(=O)(=O)c2ccc(Cl)cc2)O1)N[C@@H]1CCN(Cc2ccccc2)C1` the entry was “active”; with `Cc1noc(C)c1NC(=O)Nc1ccc2c(c1)C(=O)N([C@H](C)CO)C[C@H](C)[C@H](CN(C)Cc1ccc(Cl)c(Cl)c1)OCCCC[C@@H](C)O2`, “inactive”.
`C[C@H]1CCCCO[C@@H](CN(C)CC2CCCCC2)[C@@H](C)CN([C@@H](C)CO)C(=O)c2cc(NS(=O)(=O)c3ccc(Cl)cc3)ccc2O1`: the cytotoxicity call was “inactive”.
With `CC(=O)[C@@H](OC(=O)CS(C)(=O)=O)C(=O)NCc1ccccc1` the entry was “inactive”.
Regarding `C[C@@H]1CCCCO[C@@H](CN(C)C(=O)Nc2ccccc2)[C@@H](C)CN([C@H](C)CO)C(=O)c2cc(NC(=O)Nc3ccc(C(F)(F)F)cc3)ccc2O1`, the cytotoxicity call was “active”.
Regarding `C[C@@H]1CN([C@@H](C)CO)C(=O)Cc2cc(NC(=O)CCCCCC(=O)Nc3ccccc3N)ccc2O[C@H]1CN(C)S(C)(=O)=O`, the cytotoxicity call is “inactive”.
Under `CC(C)N1C(=O)C[C@@](C(=O)NCCN2CCOCC2)(c2ccc([N+](=O)[O-])cc2)[C@H]1c1ccc(CO)cc1` stands “inactive”; under `C[C@@H]1CN([C@@H](C)CO)C(=O)c2cc(NS(=O)(=O)c3cn(C)cn3)ccc2O[C@@H]1CN(C)C(=O)NC1CCCCC1`, “inactive”; under `COc1ccc(-c2oc3cc(OC)c(OC)c(OC)c3c(=O)c2OC)cc1`, “inactive”.
With `C[C@@H]1CCCCO[C@H](CN(C)Cc2ccc(C(F)(F)F)cc2)[C@H](C)CN([C@@H](C)CO)C(=O)c2cc(NS(=O)(=O)c3ccc(Cl)cc3)ccc2O1` the entry was “active”.
Under `COc1ccccc1S(=O)(=O)N[C@H]1C=C[C@H](CC(=O)N2CCOCC2)O[C@@H]1CO` stands “inactive”; under `C[C@H]1CN([C@@H](C)CO)S(=O)(=O)c2ccc(C#CC3CC3)cc2O[C@@H]1CN(C)Cc1cccc(F)c1`, “inactive”.
As for `COc1ccc(NC(=O)Nc2ccc3c(c2)C(=O)N([C@@H](C)CO)C[C@H](C)[C@H](CN(C)CC2CCCCC2)OCCCC[C@@H](C)O3)cc1`, the cytotoxicity call is “inactive”.
Under `CC(C)NC(=O)Nc1ccc2c(c1)CC(=O)N([C@H](C)CO)C[C@@H](C)[C@@H](CN(C)S(=O)(=O)c1ccc(Cl)cc1)O2` stands “inactive”.
Under `C[C@H]1CCCCO[C@@H](CN(C)Cc2ccncc2)[C@@H](C)CN([C@@H](C)CO)C(=O)c2cc(NC(=O)Nc3ccc(F)cc3)ccc2O1` stands “inactive”; under `C[C@@H]1CN([C@H](C)CO)S(=O)(=O)c2ccc(Br)cc2O[C@@H]1CN(C)CC1CCOCC1`, “inactive”.
Under `C[C@@H]1CCCCO[C@@H](CN(C)C(=O)C2CCCCC2)[C@@H](C)CN([C@@H](C)CO)C(=O)c2cc(NS(=O)(=O)c3ccc(F)cc3)ccc2O1` stands “inactive”; under `CC(=O)N(O)CCCCCNC(=O)CCC(=O)N(O)CCCCCNC(=O)CCC(=O)N(O)CCCCCN`, “active”.
Consider `Cc1noc(C)c1NC(=O)Nc1ccc2c(c1)C(=O)N([C@H](C)CO)C[C@@H](C)[C@H](CN(C)Cc1ccccc1)OCCCC[C@@H](C)O2`, for which the cytotoxicity call is “inactive”.
For the compound `COc1ccccc1C#Cc1ccc2c(c1)O[C@@H](CN(C)Cc1ccncc1)[C@@H](C)CN([C@H](C)CO)S2(=O)=O`, the cytotoxicity call is “inactive”.
Under `O=C(C[C@@H]1C=C[C@@H](NC(=O)c2cnccn2)[C@H](CO)O1)NCc1ccccc1F` stands “inactive”; under `COc1ccc(S(=O)(=O)Nc2ccc3c(c2)C(=O)N([C@@H](C)CO)C[C@@H](C)[C@H](CN(C)Cc2ccc(Oc4ccccc4)cc2)O3)cc1`, “active”; under `C[C@@H]1CN([C@@H](C)CO)C(=O)c2cc(C3=CCCC3)cnc2O[C@@H]1CN(C)C(=O)Nc1ccc(C(F)(F)F)cc1`, “inactive”.
On to `COCC#Cc1ccc2c(c1)O[C@@H](CN(C)S(=O)(=O)c1cccc(F)c1)[C@H](C)CN([C@H](C)CO)S2(=O)=O`, for which the cytotoxicity call was “inactive”.
With `C[C@@H]1CCCCO[C@@H](CN(C)C(=O)NC2CCCCC2)[C@H](C)CN([C@H](C)CO)C(=O)c2cc(NC(=O)Nc3ccc4c(c3)OCO4)ccc2O1` the entry was “inactive”; with `C[C@H](CO)N1C[C@H](C)[C@@H](CN(C)Cc2ccc(-c3ccccc3)cc2)OCc2ccccc2-c2c(n(C)c3ccccc23)C1=O`, “inactive”; with `C[C@H](CO)N1C[C@H](C)[C@@H](CN(C)Cc2ccc(C(=O)O)cc2)Oc2ccc(NC(=O)Cn3cnnn3)cc2CC1=O`, “inactive”.
Under `C[C@H](CO)N1C[C@H](C)[C@H](CN(C)C(=O)Nc2cccc3ccccc23)Oc2ccc(NS(=O)(=O)c3ccccc3)cc2C1=O` stands “inactive”; under `Cc1noc(C)c1S(=O)(=O)N(C)C[C@@H]1OCCCC[C@H](C)Oc2ccc(NS(=O)(=O)c3cn(C)cn3)cc2C(=O)N([C@@H](C)CO)C[C@H]1C`, “inactive”; under `C[C@H]1CN([C@@H](C)CO)S(=O)(=O)c2ccc(C#CC3(O)CCCC3)cc2O[C@H]1CN(C)C(=O)Nc1cccc(F)c1`, “inactive”.
Under `c1ccc(Oc2nnc(-c3ccccc3)c3ccccc23)cc1` stands “inactive”.
Take `COc1ccc(S(=O)(=O)Nc2ccc3c(c2)C(=O)N([C@@H](C)CO)C[C@H](C)[C@H](CN(C)Cc2ccc(Cl)c(Cl)c2)OCCCC[C@@H](C)O3)cc1`: the cytotoxicity call was “active”.
`C[C@H](CO)N1C[C@H](C)[C@@H](CN(C)C(=O)Nc2cccc3ccccc23)Oc2c(NC(=O)Nc3ccc(C(F)(F)F)cc3)cccc2C1=O`: the cytotoxicity call was “inactive”.
For `C[C@@H]1CCCCO[C@H](CN(C)Cc2ccc(Cl)c(Cl)c2)[C@@H](C)CN([C@@H](C)CO)C(=O)c2cc(NS(=O)(=O)c3ccc(F)cc3)ccc2O1`, the cytotoxicity call was “inactive”.
Under `C[C@H](CO)N1C[C@H](C)[C@H](CN(C)C(=O)CN(C)C)Oc2cc(C#CCC3CCCC3)ccc2S1(=O)=O` stands “inactive”; under `C[C@@H]1CN([C@@H](C)CO)C(=O)c2cc(NC(=O)Nc3cccc4ccccc34)ccc2O[C@@H]1CN(C)Cc1ccccc1`, “active”.
Under `C[C@@H]1CN([C@@H](C)CO)C(=O)Cc2cc(NC(=O)C3CC3)ccc2O[C@H]1CN(C)S(=O)(=O)c1cccs1` stands “inactive”.
